Most compounds without a hit are left out; they make up all but 8.9% or so of the library.
HPGD inh – inhibitors of human 15-hydroxyprostaglandin dehydrogenase (HPGD); Potency, µM, for the others: top-dose activity change, negative = inhibition, usual class: inhibitors; P15428; AID 894; purified HPGD, NADH fluorescence kinetic, PGE2 substrate; 150,000 tested, 4.3% active; active = well fitted inhibition curve with a large enough effect, not every such curve was filed as active; inconclusive = small, poorly fitted or top-dose-only effect, or another doubt; inactive = no such curve, though single readings can be large or run the other way; note: potency is the fitted concentration of half-maximal effect
Target sequence (P15428 whole entry, looked up): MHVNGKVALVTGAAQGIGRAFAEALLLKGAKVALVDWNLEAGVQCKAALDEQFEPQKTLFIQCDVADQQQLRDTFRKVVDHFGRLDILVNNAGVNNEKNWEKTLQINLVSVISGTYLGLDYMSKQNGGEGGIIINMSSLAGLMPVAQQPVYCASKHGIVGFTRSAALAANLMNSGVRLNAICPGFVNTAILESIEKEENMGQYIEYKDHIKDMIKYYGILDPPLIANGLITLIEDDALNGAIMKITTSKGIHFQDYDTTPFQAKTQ
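NADH formation kinetics: reaction with 30 uM PGE2 and 1 mM NAD+ (final), 20 nM enzyme, Tris-HCl pH 8 with Tween 20, after 15 min compound preincubation at room temperature. Fluorescence change, last versus first of five reads.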
IMPase Li cell – IMPase inhibition in cells with lithium potentiation; CHO-M1 cells, IP1 TR-FRET (IP-One), carbachol + lithium; Potency, µM (titrated, usually from 59.4 µM), without a hit: at the top dose activity, negative = IMPase inhibition, hits mostly inhibitors; 210,000 tested, 0.35% active; AID 1457;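 note: IP1 builds up when IMPase is blocked and the TR-FRET signal falls; potency is the fitted concentration of half-maximal effect; plate controls were basal vehicle for no effect and high inhibitor control for full effect; nearly all actives have a fitted effect of over 50% in size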
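CHO-M1, 2000 cells/well, 16–30 h culture; cpd + low Li+, 30 min 37C; lysis with d2-IP1/Eu-anti-IP1 Ab, 10 min RT; TR-FRET 665/620 ratio and 620 channel; AC50 via Hill.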
IMPase inh – membrane-permeable compound that blocks inositol monophosphatase; inhibition (IP1 accumulation), % at 46.1 µM; CHO-M1 cells, IP1 accumulation, HTRF TR-FRET ratio; 120,000 tested, under 10 active; active = well fitted curve in the direction sought with a large enough effect in the signal ratio, not every such curve was filed as active; inconclusive = small, poorly fitted or top-dose-only effect, or a change in a side signal; inactive = no such curve, though single readings can be large or run the other way; the % refers to the signal ratio;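 note: cells stimulated with carbachol in lithium chloride buffer; plate controls were DMSO basal wells for no effect and reference inhibitor wells for full effect; higher means more IMPase inhibition seen as more IP1 and lower FRET ratio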
Target sequence (P97697 whole entry, looked up): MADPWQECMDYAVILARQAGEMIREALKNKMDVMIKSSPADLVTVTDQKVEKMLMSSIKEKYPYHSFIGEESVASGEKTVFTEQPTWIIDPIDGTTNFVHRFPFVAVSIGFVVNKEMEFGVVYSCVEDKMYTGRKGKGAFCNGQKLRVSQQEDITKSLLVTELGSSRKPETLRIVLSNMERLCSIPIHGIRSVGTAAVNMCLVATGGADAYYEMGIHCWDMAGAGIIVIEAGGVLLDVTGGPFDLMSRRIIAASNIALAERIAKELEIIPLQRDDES
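Measured: the HTRF emission ratio (665/620 nm) plus the 620 nm donor channel, each fitted to the Hill equation to give AC50. Cells were CHO-M1 given compounds up to 46 uM and a 30 min carbachol stimulation at 37C.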
NPSR antag – neuropeptide S receptor (human) antagonism, cAMP; CHO-NPSR cells, cAMP TR-FRET, antagonist mode; Potency, µM (highest dose often 38.3 µM), for inactives: at the top dose activity change, negative = inhibition, hits mostly inhibitors; 220,000 tested, 1% active; note: potency is the fitted concentration of half-maximal effect; nearly all actives have a fitted effect of over 50% in size
ALDH1A1 inh – ALDH1A1 (human) enzyme inhibition | AID 1030 | Potency, µM (top dose mostly 75.3 µM), for the others: at the highest dose activity, negative = inhibition, hits mostly inhibitors | Purified ALDH1A1, NADH fluorescence, propionaldehyde substrate | P00352 | 220,000 tested, 7.3% active; active = well fitted inhibition curve with a large enough effect, not every such curve was filed as active; inconclusive = small, poorly fitted or top-dose-only effect, or another doubt; inactive = no such curve, though single readings can be large or run the other way;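 note: potency is the fitted concentration of half-maximal effect; plate controls were no enzyme wells and a reference inhibitor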
12-hLO inh – inhibitors of human 12-lipoxygenase (ALOX12) | P18054 | purified 12-hLO, xylenol orange hydroperoxide absorbance | Potency, µM (doses to about 57.1 µM), for the others: at the top dose activity change, negative = inhibition, actives largely listed as inhibitors | 150,000 tested, 0.12% active; note: potency is the fitted concentration of half-maximal effect; nearly all actives have a fitted effect of over 55% in size
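Hydroperoxide formation by human 12-lipoxygenase from 40 uM arachidonic acid was followed colorimetrically via ferric-xylenol orange complex, using the 573/405 nm absorbance ratio. Enzyme concentration was 150 nM, with 30 min reaction at room temperature.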
* = called active by the depositor; ? = inconclusive; / = no result given; [ ] = remark or other dose. Unless noted, calls come from the whole dose curve; as a rule, active = well fitted curve in the direction sought with a large enough effect; inconclusive = small, poorly fitted or top-dose-only effect, or another doubt; inactive = no such curve, though single readings can be large; an effect the other way counts as inactive or inconclusive. Unless noted, % is set by controls: 0 for no effect and ±100 for the full control effect.

SMILES | HPGD inh | IMPase Li cell | IMPase inh | NPSR antag | ALDH1A1 inh | 12-hLO inh
Cc1[nH]c2ccc(F)cc2c1CCN(Cc1ccncc1)C(=S)Nc1ccc(F)cc1 | / | 12% | / | 7.9µM* | 38% | /
Nn1cc(-c2ccccc2)nc1SCC(=O)Nc1ccc2c(c1)OCO2 | -17% | 2% | -7 | 1% | 1.4µM* | -5%
CCOc1ccccc1NC(=O)C1C2C=CC(C2)C1C(=O)O (centres undefined) | -4% | 9%[38.3 µM] | 0 | 10%[46.1 µM] | -8% | 3%
Nc1ccc(C(=O)C(=O)c2ccc(N)cc2)cc1 | / | / | / | -6% | / | /
COCC(=O)/C=C1\Sc2ccccc2N1C | -22% | 19%[38.3 µM] | 2 | -11%[46.1 µM] | ? | -1%
O=c1cnc2cnc(OCc3ccccc3)nc2n1Cc1ccc(F)cc1 | 32µM* | 17% | / | / | ? | -22%
CC1(C)CC(=O)C2=C(C1)OC(N)=C(C#N)C2c1cccs1 (centres undefined) | / | 2% | / | 7% | 22µM* | /
CCCN=C1NC(=O)C(CC(=O)NCCc2ccccc2)S1 (centres undefined) | / | 0% | / | 22% | 28µM* | /
CN(Cc1cnn(C)c1)C(=O)c1cc(COc2c(F)cccc2F)on1 | / | 1% | / | 7% | 10% | /
COc1ccc(C(=O)N/N=C2/SCC(=O)N2Cc2ccc3c(c2)OCO3)cc1OC | -12% | -23%[38.3 µM] | -7 | -8%[46.1 µM] | 20µM* | -2%
O=C1CC(N2CCN(c3ccc(Cl)c(Cl)c3)CC2)C(=O)N1 (centres undefined) | -6% | 0% | 0 | 19%[46.1 µM] | ? | -2%
CCC(C)N1CNc2c(c(=O)[nH]c(=S)n2-c2cccc(C)c2)C1 (centres undefined) | / | 17% | / | 1% | ? | /
Cc1cccc(OCc2n[nH]c(=S)o2)c1 | -4% | -10%[38.3 µM] | -1 | -15%[46.1 µM] | ? | -6%
Cc1csc(N/N=C\c2cccnc2)n1 | / | -4% | / | -2% | 11µM* | /
Cc1ccc(-n2c(C)nc3oc4ccccc4c(=O)c3c2=O)cc1 | ? | 6.3µM* | -18 | -7%[46.1 µM] | 28µM* | -29%
Cc1cc(=O)oc2cc(OCc3cc4c(cc3Cl)OCO4)ccc12 | ? | ? | 8 | -10%[46.1 µM] | ? | -11%
Cc1ccc(NC(=O)CSc2nnc(-c3ccco3)c(-c3ccco3)n2)cc1 | 11µM* | -14%[38.3 µM] | 1 | -11%[46.1 µM] | 3.2µM* | ?
COc1ccccc1NC(=O)CN(Cc1ccco1)C(=O)c1ccc(=O)[nH]c1 | / | / | / | 8% | / | /
O=C(O)Cc1ccc(C(=O)c2ccccc2)s1 | ? | 16%[38.3 µM] | -10 | 0%[46.1 µM] | -12% | -7%
Cn1c(=O)[nH]c(=O)c2c1nc(N1CCCCCC1)n2CC(N)=O | -5% | 11% | 16 | -5%[46.1 µM] | 14µM* | 5%
O=C(CSc1nnc(-c2ccc3c(c2)OCCO3)o1)N1CCCC1 | -25% | -14%[38.3 µM] | 6 | -15%[46.1 µM] | 25µM* | 4%
Cn1c(=O)c2c(nc(CN3CCN(C(=O)c4ccco4)CC3)n2CCCc2ccccc2)n(C)c1=O | -1% | 4%[38.3 µM] | -4 | -18%[46.1 µM] | 1.3µM* | 8%
Cc1nn(-c2ccccc2)c(N)c1Sc1ccc([N+](=O)[O-])cc1 | 20µM* | 24% | 12 | -16%[46.1 µM] | 1.4µM* | 2%
CCOCCCn1c(C)nc2c(c1=O)c1nc3ccccc3nc1n2-c1ccc(C)cc1 | -16% | -23%[38.3 µM] | -6 | 0%[46.1 µM] | 8% | 0%
CS(=O)(=O)Nc1ccc(C2=NN(C(=O)c3ccco3)C(c3cccc(F)c3)C2)cc1 (centres undefined) | / | -10% | / | -58% | 14µM* | /
SMILES | HPGD inh | IMPase Li cell | IMPase inh | NPSR antag | ALDH1A1 inh | 12-hLO inh
COc1cccc(NC(=O)C2CC(=O)N=C(N)S2)c1 (centres undefined) | -7% | 10%[38.3 µM] | 3 | -12%[46.1 µM] | 11% | -6%
O=C(C1COc2ccccc2O1)N1CCN(c2ccc(F)cc2)CC1 (centres undefined) | -3% | 6%[38.3 µM] | 0 | -5%[46.1 µM] | 1% | -3%
Cc1ccc2[nH]c(=O)c(CN(CCCO)S(=O)(=O)c3c(C)ccc4nsnc34)cc2c1 | -9% | 22%[38.3 µM] | 2 | -18%[46.1 µM] | 13µM* | -2%
CC1(C)CC(=O)C(C=Nc2cccnc2)=C(O)C1 | -5% | 0%[38.3 µM] | 5 | 2%[46.1 µM] | 7.9µM* | -7%
CC1=[N+](C)N(c2ccccc2)C(=O)C1N=C/C=C/c1ccccc1 (centres undefined) | / | / | / | -24% | / | /
Cc1nnc(NC(=O)CSc2n[nH]c(-c3ccccc3)n2)s1 | / | -6% | / | 0% | ? | /
CC(C)S(=O)(=O)N1CCN(c2ccnc3cc(Cl)ccc23)CC1 | / | / | / | 36% | 14µM* | /
CCOC(=O)c1c(NC(=O)CSc2nnc(-c3ccccc3C)n2C)sc(C(C)=O)c1C | ? | 43%[38.3 µM] | -4 | -24%[46.1 µM] | 25µM* | -7%
O=C1N=c2ccccc2=C1c1[nH]c(=S)[nH]c1O | -26% | 8% | 3 | -12% | 11µM* | -3%
C=CCN1C(=O)C2C(C(=O)NC)C3(C)C=CC2(O3)C1C(=O)NCc1ccc(OC)cc1 (centres undefined) | -4% | 23%[38.3 µM] | -7 | -12%[46.1 µM] | 4% | -3%
Cc1ccc(C(=O)NN2C(=O)C3C4C=CC(C5CC45)C3C2=O)cc1 (centres undefined) | / | -2% | / | 21% | 8% | /
Cc1ccccc1NC(=S)NCc1ccc(Cl)cc1 | 16µM* | 7% | / | -29% | ? | ?
CCn1c(C)nc2cc(C(=O)n3cc(C(=O)c4ccccc4O)cn3)ccc21 | / | / | -6 | -8%[46.1 µM] | 4% | -13%
Cc1ccc(N=N/C(=C\O)C(=O)c2ccc(Cl)cc2)cc1 | / | 22% | / | 7.9µM* | 13µM* | /
O=C(NNC(=S)NC(=O)c1sc2ccccc2c1Cl)c1ccc(Cl)cc1 | -24% | -28% | -5 | -25% | 28µM* | 0%
CCOc1ccc(C2c3c(oc4cc(C)c(C)cc4c3=O)C(=O)N2CCCN2CCOCC2)cc1 (centres undefined) | -19% | 2%[38.3 µM] | -3 | -13%[46.1 µM] | 7.9µM* | -10%
COc1cc(NC(=S)N2CCN(CCO)CC2)c(OC)cc1Cl | / | -5% | / | 17% | 5% | /
COC(=O)N[C@H](c1ccccc1)[C@@]1(C)C[C@@H]1[C@@H](C)C(=O)Nc1ccc2ccccc2c1 | -23% | 25% | / | / | 7.9µM* | ?
C=CCSC1=Nc2sccc2C2=NC(=O)CN12 | -9% | -1%[38.3 µM] | -4 | -1%[46.1 µM] | 14µM* | -2%
CCCCOC1(c2ccccc2)NC(=S)NN=C1c1ccccc1 (centres undefined) | -5% | 20%[38.3 µM] | -6 | -21%[46.1 µM] | 0.56µM* | -25%
NC(=O)c1ccc(-c2ccccc2F)cc1 | / | / | / | -8% | / | /
CC(C)NC(=O)COC(=O)c1cc(F)c(F)cc1Cl | ? | 29%[38.3 µM] | 3 | -5%[46.1 µM] | 1% | 5%

Screening results from PubChem BioAssay.
